The text below walks through data of PubChem BioAssay AID463173 (ICCB-Longwood Screening Facility, Harvard Medical School, 2010).

In all, about 52,000 compounds went through this assay and about 4,300 (8.3%) were called active. No stated cut-off is given here; in the data, active means survival mostly below about 52% (no sharp cut-off); inactive means mostly above about 56%. For the sample, actives were picked, then their nearest neighbours and some compounds at random.

In this assay the test system is DeltatarO mutant. Kind of assay: growth inhibition of S. aureus wild type versus tarO mutant, primary screen, teichoic acid synthesis inhibitors, RN4220, OD600 (AID 463173). The conditions noted are these: OD600, 18 h, active compounds read low, screened at 18.75 µg/mL (by protocol).
Regarding `COC(=O)c1ccc2c(=O)n(CCCCCC(=O)NCc3ccc(Cl)cc3)c(=O)[nH]c2c1`, the survival was 74% (inactive).
With `CCn1ccc2cc(S(=O)(=O)N3CCCN(C(=O)Nc4cccc(Cl)c4)CC3)ccc21`, the survival was 83% (inactive).
Under `COc1ccc(N2C(=O)CS(=O)(=O)C23C(=O)N(Cc2ccccc2F)c2ccccc23)cc1Cl` (configuration not stated) stands 75% (inactive); under `COc1cc(NC(=O)Cn2c(=O)oc3cc(S(=O)(=O)N4CCCCCC4)ccc32)cc(OC)c1`, 95% (inactive).
In the case of `Oc1ccc(CNc2ccccc2Cl)c2cccnc12`, the survival is 115% (inactive).
Under `Cc1ccc(Cn2c(CNC(=O)Cc3cccc([N+](=O)[O-])c3)nc3cccnc32)cc1` stands 70% (inactive); under `Cc1noc(-c2ccc(-c3noc(-c4ccc(F)cc4)n3)cc2)n1`, 72% (inactive); under `CCCN(c1ccc(C(C)C)cc1)S(=O)(=O)c1ccc2c(c1)oc(=O)n2CC(=O)OCC`, 73% (inactive).
Under `COc1cccc(C(=O)Nc2cccc(OCc3cc(=O)n4c5c(sc4n3)CCCC5)c2)c1` stands 51% (active).
As for `COc1cc(C)ccc1OCCSc1nc2ccc(NC(=O)c3ccco3)cc2s1`, the survival is 62% (inactive).
In the case of `CC(C)CCNC(=O)c1cc2sccc2n1Cc1ccc(F)cc1`, the survival was 87% (inactive).
As to `CCn1c(CN2CCC(C)CC2)nc2cc(NC(=O)c3ccc([N+](=O)[O-])cc3)ccc21`, the survival is 86% (inactive).
Under `COc1ccccc1NC(=O)Cn1nc2c3cc(F)ccc3n(Cc3cccc(C)c3)cc-2c1=O` stands -2% (active).
`Cc1ccc(NC(=O)N2CCN(C(=O)c3nsc4ccccc34)CC2)cc1C`: the survival is -5% (active).
As to `Cc1cccc(-c2nc3nc(C)cc(NCc4ccccc4Cl)n3n2)c1`, the survival is 74% (inactive).
For `O=c1[nH]c2cc3c(cc2cc1C(c1nnnn1C1CCCC1)N1CCc2ccccc21)OCCO3` (configuration not stated), the survival is 64% (inactive).
With `CN(Cc1ccccc1)S(=O)(=O)c1nnc(NC(=O)c2cccc(Cl)c2)s1`, the survival is 1% (active).
In the case of `CCC(Nc1ccc(-c2nc(-c3ccco3)no2)cc1[N+](=O)[O-])c1ccccc1` (configuration not stated), the survival is 53% (inactive).
For `Cc1ccc(Cl)cc1-n1ncc2c(Nc3ccc4c(c3)OCCO4)ncnc21`, the survival was 82% (inactive).
Take `COc1ccc(CNc2oc(-c3ccc(COc4ccc(Cl)cc4)o3)nc2C#N)cc1`: the survival was 97% (inactive).
For the compound `Cc1ccc(-n2nc(C(=O)N3CCCCC3)c(=O)n(C)c2=O)cc1`, the survival is 52% (active).
For `CCOc1ccc(-n2c(=O)c3c(C)c(C)sc3n(CC(=O)C(C)(C)C)c2=O)cc1`, the survival was 121% (inactive).
With `CC1=C(c2ccc(Cl)cc2)S(=O)(=O)N=C1N1CCN(c2cccc(C(F)(F)F)c2)CC1`, the survival was 71% (inactive).
With `COc1ccc(-n2nc(C(=O)N3CCC(C)CC3)c3c4ccccc4n(C)c3c2=O)cc1Cl`, the survival is 87% (inactive).
Under `COc1ccc(N2CCN(C(=O)c3cn(C)c4ccc(S(=O)(=O)N(C)C5CCCCC5)cc4c3=O)CC2)cc1` stands 93% (inactive); under `CCc1ccc(C2c3c(-c4ccccc4)n[nH]c3C(=O)N2c2ccc(C(=O)O)cc2)cc1` (configuration not stated), 48% (active); under `CCc1nnc(NC(=O)c2cc(=O)c3cc(C)ccc3o2)s1`, 79% (inactive).
Take `CCOC(=O)c1scc(-c2ccc(C)cc2)c1S(=O)(=O)Nc1cc(Cl)ccc1OC`: the survival is -5% (active).
Take `CC(C)Oc1ccc(C(=O)N2CCN(CCc3ccccn3)CC2)cc1`: the survival is 68% (inactive).
For the compound `COc1ccc2c(c1)CCc1sc(NC(=O)c3ccc(Cl)cc3)nc1-2`, the survival is 31% (active).
On to `CCc1ccccc1NC(=O)CC1Sc2ccc(C(F)(F)F)cc2NC1=O` (configuration not stated), for which the survival was 82% (inactive).
`Cc1cc(=O)n(Cc2ccccc2)c(=O)n1Cc1ccccc1`: the survival is 89% (inactive).
As for `Cc1cc(C)c2c(CC(=O)Nc3ccccc3C(F)(F)F)coc2c1`, the figure is 72% (inactive).
As for `O=C(CSc1nc(-c2ccco2)cc(C(F)(F)F)n1)Nc1ccccc1`, the figure is 102% (inactive).
As for `CCCOc1ccc(C2c3c(-c4ccccc4O)n[nH]c3C(=O)N2CCc2ccccc2)cc1OCC` (configuration not stated), the figure is 53% (inactive).
With `COc1cc2nc(NCC(C)c3ccccc3)n3nc(-c4ccccc4)nc3c2cc1OC` (configuration not stated), the survival is 61% (inactive).
`COC(=O)c1cccc(CN2C(=O)SC(Nc3ccccc3C)C2=O)c1` (configuration not stated): the survival is 133% (inactive).
As to `COC(=O)c1ccc(CN(Cc2ccc(OC)c(OC)c2)S(=O)(=O)c2cc(C(=O)Nc3cccc(C)c3)ccc2F)cc1`, the survival is 86% (inactive).
As for `O=C1OC(Nc2ccccc2C(F)(F)F)c2ccccc21` (configuration not stated), the figure is 45% (inactive); as for `O=C(CSc1nc2ccccc2n1Cc1ccc(F)cc1)N1CCN(c2ccc(F)cc2)CC1`, 92% (inactive).
Under `CCOc1ccccc1N(C)C(=O)NCc1noc2ccccc12` stands 108% (inactive); under `COc1cc(CNCCSc2nnnn2C)ccc1OCc1ccccc1C`, 56% (inactive); under `COC(=O)c1ccccc1NC(=O)c1nc(S(=O)(=O)Cc2ccccc2F)ncc1Cl`, 110% (inactive).
With `CCN(CC)S(=O)(=O)c1ccc(-n2cnnn2)c(C)c1`, the survival is 111% (inactive).
For `O=C(NCCc1ccc(Cl)cc1)c1cnc2sc(N3CCOCC3)nn2c1=O`, the survival is 77% (inactive).
Turning to `Cc1ccc(Cn2c(CN3CCN(c4cccc(Cl)c4)CC3)nc3c2c(=O)n(C)c(=O)n3C)cc1`, the survival was 107% (inactive).
Take `CCOc1cc(/C=C(\C#N)C(=O)Nc2ccc(OC)cc2)ccc1OCc1cc(=O)n2nc(CC)sc2n1`: the survival was 55% (active).
As for `CCN1c2ccccc2-c2nc(SCC(=O)NCc3ccccc3)ncc2S1(=O)=O`, the figure is 93% (inactive).
Take `COc1cccc(NC(=O)N(Cc2c[nH]c3ccccc23)C2CCCCCC2)c1`: the survival was 46% (inactive).
Under `CN(C)c1oc(-c2ccc(COc3ccccc3)o2)nc1C#N` stands 39% (active); under `Cc1cccc(NS(=O)(=O)c2nnc(NC(=O)C3CCCCC3)s2)c1`, 34% (active).
For `Cc1cccc(/C=N/NC(=O)c2ccccn2)c1O`, the survival was 5% (active).
As to `Fc1ccc(Nc2ncnc3c2nc2n3CCCCC2)c(F)c1`, the survival is 55% (inactive).
As to `CCc1ccc(-n2c(=O)c3cccnc3n2CC(=O)Nc2ccccc2C(F)(F)F)cc1`, the survival was 71% (inactive).
As for `COc1ccc(CCNC(=O)c2ccc3c(c2)N(Cc2cccc(Cl)c2)C(=O)CS3)cc1OC`, the survival was 54% (active).
Turning to `COc1ccc(CCNC(=O)CCCCn2c(=O)c3ccccc3n(Cc3ccccc3C)c2=O)cc1OC`, the survival was 95% (inactive).
For the compound `Cc1ccc(SCCNC(=O)CN(c2cccc(C)c2C)S(C)(=O)=O)cc1`, the survival was 57% (inactive).
In the case of `O=C(Nc1nnc(S(=O)(=O)N2CCCCC2)s1)c1ccc(Cl)cc1`, the survival is 37% (active).
As for `CCOc1ccc(NC(=O)c2cc3cc4cc(OC)ccc4nc3s2)cc1`, the figure is 82% (inactive).
Take `CCCN1C2CCCC1CC(NC(=O)NC1CCCCC1)C2` (configuration not stated): the survival is 59% (inactive).
As for `Cn1nc(C(=O)NCc2ccc(Cl)cc2)c2c1-c1ccccc1SC2`, the figure is 78% (inactive); as for `COc1cc(-c2nc3nc[nH]n3c2Nc2ccc(C(C)C)cc2)ccc1O`, 70% (inactive).
